Legend:
Test in all cases: DAPPL (digital affinity profiling via proximity ligation, sequencing); 10 mM Tris-HCl pH 7.5, 50 mM NaCl, 1 mM DTT, 4% glycerol, room temperature, 30 min; GST-TFs on glutathione beads, 16-mer random dsDNA library, 0.1% formaldehyde crosslink after washing; high values mean tight binding
Settings in all cases: protein: recombinant; tags: N-terminal GST; dsDNA, one strand shown
ELK1 = biological target: T1, ELK1 (Homo sapiens, UniProt P19419 1-428)
T1 sequence: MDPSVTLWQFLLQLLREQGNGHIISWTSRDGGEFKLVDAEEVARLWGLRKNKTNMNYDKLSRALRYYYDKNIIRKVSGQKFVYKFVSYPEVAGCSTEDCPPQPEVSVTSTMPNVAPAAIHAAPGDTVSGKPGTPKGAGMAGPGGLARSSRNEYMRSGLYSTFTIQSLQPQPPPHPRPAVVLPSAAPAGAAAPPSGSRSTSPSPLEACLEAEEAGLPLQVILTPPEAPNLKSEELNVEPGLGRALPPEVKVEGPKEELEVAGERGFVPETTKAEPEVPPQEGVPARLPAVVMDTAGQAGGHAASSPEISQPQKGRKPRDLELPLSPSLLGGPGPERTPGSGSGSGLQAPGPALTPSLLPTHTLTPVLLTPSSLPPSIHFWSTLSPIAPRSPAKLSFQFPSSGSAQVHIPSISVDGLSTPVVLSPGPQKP
Procedure, shortened: (§1)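 Beads coated with glutathione captured GST-fused human transcription factors that had been expressed in yeast, and the factors were then given DNA barcodes and pooled with a tag-only sample. The pools were incubated with 200 nmole of a random double-stranded 16-mer DNA library in Tris/NaCl/DTT/glycerol buffer for 30 min at room temperature, washed, crosslinked with 0.1% formaldehyde and proximity-ligated with BsaI/T4 ligase at 37 °C for 1 h. PCR amplification and Illumina NextSeq500 sequencing came last. Binding signal is each hexamer's read frequency for a factor divided by its frequency for the tag-only sample.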

GABPA = biological target: T2, GABPA (Homo sapiens, UniProt Q06546 1-454)
T2 sequence: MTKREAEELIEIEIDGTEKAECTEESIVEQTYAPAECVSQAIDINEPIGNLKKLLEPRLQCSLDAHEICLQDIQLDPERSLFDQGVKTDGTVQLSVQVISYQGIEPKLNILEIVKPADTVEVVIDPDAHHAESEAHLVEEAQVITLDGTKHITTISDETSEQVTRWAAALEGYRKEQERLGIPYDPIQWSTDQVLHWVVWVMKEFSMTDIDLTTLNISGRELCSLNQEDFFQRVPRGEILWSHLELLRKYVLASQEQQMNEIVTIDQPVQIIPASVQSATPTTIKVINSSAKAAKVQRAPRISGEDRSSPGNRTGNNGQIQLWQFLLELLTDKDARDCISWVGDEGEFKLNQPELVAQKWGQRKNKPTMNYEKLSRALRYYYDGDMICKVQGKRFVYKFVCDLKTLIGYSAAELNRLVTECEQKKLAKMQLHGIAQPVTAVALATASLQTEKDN
Procedure, shortened: as §1

ERG = biological target: T3, ERG (Homo sapiens, UniProt P11308 1-479)
T3 sequence: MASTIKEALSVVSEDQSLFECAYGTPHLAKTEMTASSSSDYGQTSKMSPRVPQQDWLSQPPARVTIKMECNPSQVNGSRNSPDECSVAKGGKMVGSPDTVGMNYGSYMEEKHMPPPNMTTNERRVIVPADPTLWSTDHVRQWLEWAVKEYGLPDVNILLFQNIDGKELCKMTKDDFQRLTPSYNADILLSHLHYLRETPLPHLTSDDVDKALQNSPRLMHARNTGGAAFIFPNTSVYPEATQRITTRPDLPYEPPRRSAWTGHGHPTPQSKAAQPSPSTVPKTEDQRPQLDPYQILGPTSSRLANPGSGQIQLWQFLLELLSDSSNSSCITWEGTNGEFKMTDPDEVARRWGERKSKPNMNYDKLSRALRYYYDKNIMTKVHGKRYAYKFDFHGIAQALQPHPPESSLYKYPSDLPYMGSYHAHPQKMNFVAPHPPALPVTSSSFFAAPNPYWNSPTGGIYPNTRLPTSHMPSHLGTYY
Procedure, shortened: as §1

ELF1 = ELF1 (Homo sapiens, UniProt P32519 1-619)
Procedure, shortened: as §1

EHF = biological target: T4, EHF (Homo sapiens, UniProt Q9NZC4 1-300)
T4 sequence: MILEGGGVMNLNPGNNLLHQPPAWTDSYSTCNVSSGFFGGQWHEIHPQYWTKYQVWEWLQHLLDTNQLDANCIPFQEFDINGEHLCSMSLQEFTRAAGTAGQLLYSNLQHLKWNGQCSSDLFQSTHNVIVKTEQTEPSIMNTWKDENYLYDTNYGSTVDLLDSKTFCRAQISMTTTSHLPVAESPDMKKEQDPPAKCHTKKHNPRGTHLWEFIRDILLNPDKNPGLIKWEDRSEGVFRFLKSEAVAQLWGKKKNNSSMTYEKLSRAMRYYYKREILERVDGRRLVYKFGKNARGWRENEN
Procedure, shortened: as §1

SPIC = biological target: T5, SPIC (Homo sapiens, UniProt Q8N5J4 1-248)
T5 sequence: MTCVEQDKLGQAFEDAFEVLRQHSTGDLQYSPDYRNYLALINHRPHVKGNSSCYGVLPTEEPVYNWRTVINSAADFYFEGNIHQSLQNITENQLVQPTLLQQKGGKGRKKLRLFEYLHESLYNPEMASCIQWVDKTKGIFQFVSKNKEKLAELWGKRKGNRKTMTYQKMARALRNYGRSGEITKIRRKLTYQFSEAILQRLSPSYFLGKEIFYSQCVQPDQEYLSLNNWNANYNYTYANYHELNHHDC
Procedure, shortened: as §1

ELF4 = ELF4 (Homo sapiens, UniProt Q99607 1-663)
Procedure, shortened: as §1

ELK4 = biological target: T6, ELK4 (Homo sapiens, UniProt P28324-2 1-405)
T6 sequence: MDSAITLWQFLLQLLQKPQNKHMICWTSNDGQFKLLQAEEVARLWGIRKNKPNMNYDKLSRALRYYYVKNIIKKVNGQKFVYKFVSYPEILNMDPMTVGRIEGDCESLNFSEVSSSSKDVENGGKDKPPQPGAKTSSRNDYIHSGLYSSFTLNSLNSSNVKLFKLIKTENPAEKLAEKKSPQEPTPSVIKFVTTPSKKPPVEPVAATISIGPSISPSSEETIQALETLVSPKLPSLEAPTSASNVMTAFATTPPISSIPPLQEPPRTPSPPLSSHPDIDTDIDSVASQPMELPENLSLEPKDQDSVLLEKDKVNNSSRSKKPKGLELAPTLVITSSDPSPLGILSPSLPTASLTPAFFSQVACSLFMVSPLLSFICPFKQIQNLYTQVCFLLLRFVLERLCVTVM
Procedure, shortened: as §1

ETV1 = ETV1 (Homo sapiens, UniProt P50549 1-477)
Procedure, shortened: as §1

SPDEF = biological target: T7, SPDEF (Homo sapiens, UniProt O95238 1-335)
T7 sequence: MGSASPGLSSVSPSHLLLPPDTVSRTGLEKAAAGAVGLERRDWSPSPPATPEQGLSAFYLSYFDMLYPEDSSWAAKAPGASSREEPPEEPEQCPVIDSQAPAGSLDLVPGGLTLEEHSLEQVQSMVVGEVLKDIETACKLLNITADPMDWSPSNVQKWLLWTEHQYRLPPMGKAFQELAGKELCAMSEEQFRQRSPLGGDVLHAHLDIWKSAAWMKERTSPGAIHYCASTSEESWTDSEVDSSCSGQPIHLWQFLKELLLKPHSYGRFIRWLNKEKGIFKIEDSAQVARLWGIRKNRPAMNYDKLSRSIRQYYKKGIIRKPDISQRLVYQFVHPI
Procedure, shortened: as §1

ETV6 = ETV6 (Homo sapiens, UniProt P41212 1-452)
Procedure, shortened: as §1

SPIB = SPIB (Homo sapiens, UniProt Q01892 1-262)
Procedure, shortened: as §1

ELK3 = biological target: T8, ELK3 (Homo sapiens, UniProt P41970 1-407)
T8 sequence: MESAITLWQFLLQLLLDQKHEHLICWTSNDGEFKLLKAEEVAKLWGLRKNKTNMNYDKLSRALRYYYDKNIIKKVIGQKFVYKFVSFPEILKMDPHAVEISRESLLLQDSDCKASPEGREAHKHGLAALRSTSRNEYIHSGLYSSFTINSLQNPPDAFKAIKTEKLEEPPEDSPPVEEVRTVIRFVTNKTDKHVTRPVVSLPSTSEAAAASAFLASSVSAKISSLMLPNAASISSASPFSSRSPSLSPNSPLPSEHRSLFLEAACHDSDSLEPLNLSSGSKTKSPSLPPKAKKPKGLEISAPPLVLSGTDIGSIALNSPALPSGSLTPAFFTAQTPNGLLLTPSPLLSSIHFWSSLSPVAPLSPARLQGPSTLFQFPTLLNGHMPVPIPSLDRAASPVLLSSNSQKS
Procedure, shortened: as §1

ERF = biological target: T9, ERF (Homo sapiens, UniProt P50548 1-548)
T9 sequence: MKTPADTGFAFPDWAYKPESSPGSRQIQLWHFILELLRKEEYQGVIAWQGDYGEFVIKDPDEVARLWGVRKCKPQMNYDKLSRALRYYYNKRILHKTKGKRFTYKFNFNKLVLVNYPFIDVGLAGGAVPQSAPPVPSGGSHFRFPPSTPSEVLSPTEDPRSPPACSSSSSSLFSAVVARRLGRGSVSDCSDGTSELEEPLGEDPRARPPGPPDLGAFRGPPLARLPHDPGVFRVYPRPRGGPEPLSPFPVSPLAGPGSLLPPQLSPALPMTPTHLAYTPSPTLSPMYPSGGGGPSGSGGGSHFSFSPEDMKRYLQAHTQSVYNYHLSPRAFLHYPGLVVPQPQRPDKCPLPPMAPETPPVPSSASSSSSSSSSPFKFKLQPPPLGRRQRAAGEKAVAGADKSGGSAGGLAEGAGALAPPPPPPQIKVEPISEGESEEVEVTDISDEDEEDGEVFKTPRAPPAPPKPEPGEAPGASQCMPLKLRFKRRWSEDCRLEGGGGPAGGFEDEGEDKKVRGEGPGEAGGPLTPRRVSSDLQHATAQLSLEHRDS
Procedure, shortened: as §1

ETV3L = biological target: T10, ETV3L (Homo sapiens, UniProt Q6ZN32 1-361)
T10 sequence: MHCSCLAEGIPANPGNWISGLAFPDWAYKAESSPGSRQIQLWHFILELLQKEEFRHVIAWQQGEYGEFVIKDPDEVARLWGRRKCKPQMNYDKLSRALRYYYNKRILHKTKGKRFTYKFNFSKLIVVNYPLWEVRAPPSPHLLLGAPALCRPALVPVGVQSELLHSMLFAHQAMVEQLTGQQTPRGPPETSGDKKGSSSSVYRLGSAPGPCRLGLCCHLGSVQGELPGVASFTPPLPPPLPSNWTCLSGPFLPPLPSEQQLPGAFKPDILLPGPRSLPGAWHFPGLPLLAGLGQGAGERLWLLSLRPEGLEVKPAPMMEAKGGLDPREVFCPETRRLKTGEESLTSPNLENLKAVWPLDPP
Procedure, shortened: as §1

ETS2 = biological target: T11, ETS2 (Homo sapiens, UniProt P15036 1-469)
T11 sequence: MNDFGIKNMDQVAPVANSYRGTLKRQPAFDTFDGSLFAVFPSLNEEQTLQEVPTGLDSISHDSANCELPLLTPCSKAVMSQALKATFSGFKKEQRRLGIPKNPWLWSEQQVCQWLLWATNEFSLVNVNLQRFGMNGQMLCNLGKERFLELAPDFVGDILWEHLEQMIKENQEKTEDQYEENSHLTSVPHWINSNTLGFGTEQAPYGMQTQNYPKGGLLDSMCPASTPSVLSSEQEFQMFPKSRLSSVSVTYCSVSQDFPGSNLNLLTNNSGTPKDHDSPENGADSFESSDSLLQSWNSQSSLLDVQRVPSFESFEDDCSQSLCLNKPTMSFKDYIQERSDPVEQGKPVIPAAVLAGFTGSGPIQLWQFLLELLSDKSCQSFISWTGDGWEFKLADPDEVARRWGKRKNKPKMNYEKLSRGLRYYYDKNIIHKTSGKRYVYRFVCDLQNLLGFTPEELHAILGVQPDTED
Procedure, shortened: as §1

ETV7 = biological target: T12, ETV7 (Homo sapiens, UniProt Q9Y603 1-341)
T12 sequence: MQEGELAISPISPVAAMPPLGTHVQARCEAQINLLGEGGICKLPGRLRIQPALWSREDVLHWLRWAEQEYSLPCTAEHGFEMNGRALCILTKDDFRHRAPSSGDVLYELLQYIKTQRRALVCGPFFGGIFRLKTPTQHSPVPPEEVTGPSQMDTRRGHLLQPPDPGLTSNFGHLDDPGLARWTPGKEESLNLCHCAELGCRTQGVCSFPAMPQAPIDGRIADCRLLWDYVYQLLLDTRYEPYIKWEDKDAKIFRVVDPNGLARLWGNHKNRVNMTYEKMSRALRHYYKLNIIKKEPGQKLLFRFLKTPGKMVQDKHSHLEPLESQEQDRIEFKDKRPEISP
Procedure, shortened: as §1

Chain of ETV6 (P41212 whole entry): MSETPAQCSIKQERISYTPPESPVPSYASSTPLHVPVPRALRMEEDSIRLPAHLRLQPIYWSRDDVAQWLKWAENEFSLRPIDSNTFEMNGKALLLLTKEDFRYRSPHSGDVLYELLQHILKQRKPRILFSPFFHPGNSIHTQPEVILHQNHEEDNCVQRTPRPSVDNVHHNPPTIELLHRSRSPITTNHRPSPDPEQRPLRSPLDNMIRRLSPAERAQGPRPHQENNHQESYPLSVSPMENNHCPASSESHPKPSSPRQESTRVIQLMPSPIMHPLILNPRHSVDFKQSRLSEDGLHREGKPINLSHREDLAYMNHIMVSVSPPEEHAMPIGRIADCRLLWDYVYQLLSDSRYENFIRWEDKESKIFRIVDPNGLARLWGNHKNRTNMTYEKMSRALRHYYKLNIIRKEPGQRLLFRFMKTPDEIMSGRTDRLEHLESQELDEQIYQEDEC
Chain of ELF1 (P32519 whole entry): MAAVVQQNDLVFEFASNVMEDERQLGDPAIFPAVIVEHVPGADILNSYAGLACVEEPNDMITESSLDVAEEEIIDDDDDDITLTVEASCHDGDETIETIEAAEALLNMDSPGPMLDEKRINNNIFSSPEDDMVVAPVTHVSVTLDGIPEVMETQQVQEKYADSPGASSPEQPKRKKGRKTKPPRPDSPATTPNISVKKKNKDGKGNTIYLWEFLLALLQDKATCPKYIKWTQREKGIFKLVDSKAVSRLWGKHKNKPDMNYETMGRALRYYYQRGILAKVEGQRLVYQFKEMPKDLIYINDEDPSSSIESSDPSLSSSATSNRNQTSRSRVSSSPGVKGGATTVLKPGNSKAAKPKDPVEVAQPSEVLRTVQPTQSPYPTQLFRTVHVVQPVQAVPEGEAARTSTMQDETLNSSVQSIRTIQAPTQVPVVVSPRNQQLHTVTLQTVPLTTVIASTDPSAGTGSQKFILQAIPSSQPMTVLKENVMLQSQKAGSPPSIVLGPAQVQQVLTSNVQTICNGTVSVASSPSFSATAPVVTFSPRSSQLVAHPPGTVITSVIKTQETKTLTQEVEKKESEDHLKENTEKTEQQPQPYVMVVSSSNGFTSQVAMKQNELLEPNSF
Chain of SPIB (Q01892 whole entry): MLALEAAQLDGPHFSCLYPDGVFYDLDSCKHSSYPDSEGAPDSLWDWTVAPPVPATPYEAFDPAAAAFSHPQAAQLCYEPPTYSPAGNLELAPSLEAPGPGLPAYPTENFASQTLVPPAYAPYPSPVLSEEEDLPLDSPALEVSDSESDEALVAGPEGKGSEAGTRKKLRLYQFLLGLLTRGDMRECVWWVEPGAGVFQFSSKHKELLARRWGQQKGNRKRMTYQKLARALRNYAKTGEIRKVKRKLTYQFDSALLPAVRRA
Chain of ETV1 (P50549 whole entry): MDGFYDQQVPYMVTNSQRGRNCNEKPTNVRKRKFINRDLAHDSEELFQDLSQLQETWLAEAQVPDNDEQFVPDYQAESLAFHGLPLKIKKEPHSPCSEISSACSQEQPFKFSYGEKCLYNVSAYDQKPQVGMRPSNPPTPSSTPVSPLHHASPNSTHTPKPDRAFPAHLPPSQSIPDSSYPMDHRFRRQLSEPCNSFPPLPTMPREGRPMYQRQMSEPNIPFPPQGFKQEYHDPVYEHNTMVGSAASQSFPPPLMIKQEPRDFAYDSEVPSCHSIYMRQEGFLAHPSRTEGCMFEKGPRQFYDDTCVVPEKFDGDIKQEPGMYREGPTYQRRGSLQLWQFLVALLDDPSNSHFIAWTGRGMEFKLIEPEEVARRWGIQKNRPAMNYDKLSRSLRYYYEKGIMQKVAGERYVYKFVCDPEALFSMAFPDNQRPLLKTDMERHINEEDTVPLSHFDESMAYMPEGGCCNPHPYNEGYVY
Chain of ELF4 (Q99607 whole entry): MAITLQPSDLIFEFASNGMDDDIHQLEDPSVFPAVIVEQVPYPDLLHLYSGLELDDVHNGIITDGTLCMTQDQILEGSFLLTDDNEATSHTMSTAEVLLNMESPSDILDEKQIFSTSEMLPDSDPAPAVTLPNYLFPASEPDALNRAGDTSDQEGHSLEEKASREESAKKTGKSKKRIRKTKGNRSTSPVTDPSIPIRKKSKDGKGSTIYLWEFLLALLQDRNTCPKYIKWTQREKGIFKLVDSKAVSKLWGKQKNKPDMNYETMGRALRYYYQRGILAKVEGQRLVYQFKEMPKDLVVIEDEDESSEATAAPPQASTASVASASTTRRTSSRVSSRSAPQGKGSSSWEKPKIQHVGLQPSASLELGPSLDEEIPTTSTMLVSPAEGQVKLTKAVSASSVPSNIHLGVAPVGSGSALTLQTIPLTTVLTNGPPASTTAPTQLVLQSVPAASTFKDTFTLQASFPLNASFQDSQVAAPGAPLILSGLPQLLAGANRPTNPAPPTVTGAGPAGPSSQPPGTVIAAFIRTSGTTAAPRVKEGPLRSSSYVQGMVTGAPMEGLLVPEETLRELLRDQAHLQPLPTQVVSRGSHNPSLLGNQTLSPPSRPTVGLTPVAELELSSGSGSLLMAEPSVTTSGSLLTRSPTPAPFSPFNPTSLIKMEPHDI

Sequence	binding signal (ELK1)	binding signal (GABPA)	binding signal (ERG)	binding signal (ELF1)	binding signal (EHF)	binding signal (SPIC)	binding signal (ELF4)	binding signal (ELK4)	binding signal (ETV1)	binding signal (SPDEF)	binding signal (ETV6)	binding signal (SPIB)	binding signal (ELK3)	binding signal (ERF)	binding signal (ETV3L)	binding signal (ETS2)	binding signal (ETV7)
CGCAAC	1.08 fold enrichment (6-mer frequency, TF over GST control)	1.08 fold enrichment (6-mer frequency, TF over GST control)	1.03 fold enrichment (6-mer frequency, TF over GST control)	1.12 fold enrichment (6-mer frequency, TF over GST control)	1.01 fold enrichment (6-mer frequency, TF over GST control)	1.08 fold enrichment (6-mer frequency, TF over GST control)	1.06 fold enrichment (6-mer frequency, TF over GST control)	1 fold enrichment (6-mer frequency, TF over GST control)	1.03 fold enrichment (6-mer frequency, TF over GST control)	1.03 fold enrichment (6-mer frequency, TF over GST control)	1.07 fold enrichment (6-mer frequency, TF over GST control)						
GATTAA	1.04 fold enrichment (6-mer frequency, TF over GST control)	1.04 fold enrichment (6-mer frequency, TF over GST control)		1.02 fold enrichment (6-mer frequency, TF over GST control)	1.01 fold enrichment (6-mer frequency, TF over GST control)			1.06 fold enrichment (6-mer frequency, TF over GST control)		1.08 fold enrichment (6-mer frequency, TF over GST control)	1.12 fold enrichment (6-mer frequency, TF over GST control)	1.02 fold enrichment (6-mer frequency, TF over GST control)	1.13 fold enrichment (6-mer frequency, TF over GST control)	1.04 fold enrichment (6-mer frequency, TF over GST control)	1.1 fold enrichment (6-mer frequency, TF over GST control)	1.01 fold enrichment (6-mer frequency, TF over GST control)	1.01 fold enrichment (6-mer frequency, TF over GST control)

Reference: paper PMC7862700, “An all-to-all approach to the identification of sequence-specific readers for epigenetic DNA modifications on cytosine”
